High-throughput results from PubChem BioAssay.
BoNT-F LC inh – inhibitors of Botulinum neurotoxin F light chain protease; Multiplex microsphere protease cleavage assay, flow cytometry; inhibition, % at 10 µM; 360,000 compounds, 0.22% hits; AID 588497; in the data active means inhibition above about 35%, passing the limit was not always enough; inconclusive means no clear call, values can overlap the other calls; further: plate controls were buffer without enzyme for full effect and enzyme alone for no effect
BJeLR viability – kills HRASV12-expressing BJeLR cells | 300,000 compounds, 0.17% hits | BJeLR (HRASV12) viability, CellTiter-Glo ATP luminescence, 48 h | inhibition, % (test concentration not listed) | AID 1554; in the data active means inhibition above about 50%; inconclusive means no clear call, values can overlap the other calls
BoNT-A LC inh2 – blocks Botulinum neurotoxin A light chain protease. multiplex microsphere protease substrate cleavage, flow cytometry. inhibition, % at 10 µM. 360,000 compounds, 0.17% hits. AID 588499; further: plate controls were buffer without enzyme for full effect and enzyme alone for no effect
SARS 3CLpro inh – SARS-CoV 3CLpro protease inhibition; P0C6X7; recombinant SARS-CoV 3CLpro, quenched FRET peptide cleavage; inhibition, % at 6 µM; 290,000 compounds, 0.14% hits; AID 1706; in the data active means inhibition above about 12%
Bead autofluor – compound fluorescence in toxin protease inhibitor counterscreen. compound autofluorescence counterscreen, microsphere flow cytometry; active compounds read high. fluorescence intensity (test concentration not listed). 360,000 compounds, 3.1% hits; in the data active means fluorescence intensity above about 16000; inconclusive means no clear call, values can overlap the other calls
Anthrax LF prot – blocks Bacillus anthracis lethal factor protease; multiplex microsphere protease cleavage assay, LF; inhibition, % at 10 µM; 360,000 compounds, 0.12% hits; P15917; further: plate controls were buffer without enzyme for full effect and enzyme alone for no effect
Target sequence (P15917 whole entry, looked up): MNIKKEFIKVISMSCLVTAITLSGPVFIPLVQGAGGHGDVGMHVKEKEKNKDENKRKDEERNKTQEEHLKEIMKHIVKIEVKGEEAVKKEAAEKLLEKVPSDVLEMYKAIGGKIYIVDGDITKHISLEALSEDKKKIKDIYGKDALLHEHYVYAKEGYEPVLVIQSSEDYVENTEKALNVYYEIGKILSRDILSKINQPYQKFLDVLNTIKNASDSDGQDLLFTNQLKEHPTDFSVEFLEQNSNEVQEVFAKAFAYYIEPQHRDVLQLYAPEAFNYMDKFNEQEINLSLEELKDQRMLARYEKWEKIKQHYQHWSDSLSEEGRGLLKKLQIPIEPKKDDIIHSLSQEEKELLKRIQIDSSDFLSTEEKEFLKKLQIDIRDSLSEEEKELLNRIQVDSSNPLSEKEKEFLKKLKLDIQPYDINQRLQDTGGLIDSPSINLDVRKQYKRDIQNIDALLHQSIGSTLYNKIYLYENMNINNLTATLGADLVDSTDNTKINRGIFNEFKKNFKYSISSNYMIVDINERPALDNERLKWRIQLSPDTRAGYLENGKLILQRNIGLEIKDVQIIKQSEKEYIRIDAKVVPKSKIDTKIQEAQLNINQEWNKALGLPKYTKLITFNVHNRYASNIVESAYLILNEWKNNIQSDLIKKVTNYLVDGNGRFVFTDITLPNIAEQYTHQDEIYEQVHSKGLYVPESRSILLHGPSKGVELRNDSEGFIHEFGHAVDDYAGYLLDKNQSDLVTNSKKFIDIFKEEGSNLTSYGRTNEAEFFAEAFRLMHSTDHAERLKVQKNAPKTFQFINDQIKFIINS
The depositor's hits bear a star; ? = inconclusive; / = not tested or not shown. An excerpt weighted towards active compounds, which were near 3.6% of everything screened. Unless noted, no stated cut-off is given here; in the data, active means inhibition above about 30%; inconclusive means no clear call, values can overlap the other calls; inactive means below that.

SMILES	BoNT-F LC inh	BJeLR viability	BoNT-A LC inh2	SARS 3CLpro inh	Bead autofluor	Anthrax LF prot
Cn1ccnc1SCC(=O)Nc1cccc2ccccc12	3	0	0	2	19695*	-4
CCOC(=O)N1C(=O)C2(CCCCC2)N(c2ccccc2Cl)C1=S	-5	0	0	6	2429	-1
COc1ccc(C(=O)Nn2c(SCC(=O)NC3CCCC3)nc3ccccc3c2=O)cc1	5	4	1	-4	21985*	1
O=C(CCN1C(=O)c2ccccc2C1=O)Nc1ccc(S(=O)(=O)N2CCOCC2)cc1	-6	11	-6	1	22292*	-2
COc1ccccc1C(=O)NCCn1cc(SCC(=O)Nc2cc(C)on2)c2ccccc21	-2	-22	?	2	16999*	-4
CCOC(=O)CSc1ncc(OC)c(Sc2ccc(OC)cc2)n1	1	3	0	-1	20771*	0
CC1=C(CC(=O)c2ccccc2)C(=O)c2ccccc2C1=O	7	0	?	2	18823*	-2
CCc1ccc2[nH]c(=O)c(CN(Cc3ccccc3)C(=O)Nc3ccccc3OC)cc2c1	-1	1	1	3	15755	-6
COc1cccc(NC(=O)Nc2ccc3c(c2)N(C)C(=O)CS3)c1	-3	-9	-2	-1	10487	8
COc1ccc(N2COC3c4cccc5cccc(c45)C32)cc1 (stereo not given)	-3	4	-1	-2	20787*	-4
Cc1cc(C)cc(OCC(=O)OC(C)C(=O)Nc2c(C)n(C)n(-c3ccccc3)c2=O)c1 (stereo not given)	?	0	9	/	4520	10
CCn1c(SCC(=O)c2ccccc2)nc2ccccc2c1=O	4	-5	0	6	3792	0
O=S(=O)(NCc1ccccn1)c1ccccc1	-4	2	1	0	9058	-20
Cc1onc(-c2ccccc2)c1C(=O)OCC(=O)N(C)c1c(N)n(Cc2ccccc2)c(=O)[nH]c1=O	?	4	?	/	?	?
CC(C)(C)NC(=O)CSc1nnc(-c2ccco2)n1Cc1ccco1	-1	0	-1	4	16522*	-4
CSc1ccc(CN(C)C(=O)CNC(=O)c2ccc3c(c2)OCO3)cc1	-7	-11	0	/	?	-2
CC(C)CC1CCCCC1OC(=O)C[N+]1(C)CCCCC1 (stereo not given)	-9	-2	-1	2	4968	-8
O=C(Nc1cccc2ccccc12)c1nn(C23CC4CC(CC(C4)C2)C3)cc1[N+](=O)[O-]	-4	3	-2	1	24019*	-2
CCN(CC)c1c2c(c(C#N)c3nc4ccccc4n13)CCC2	-1	5	-1	-3	16264*	-3
COc1cccc(C(CC(=O)Nc2cccc3ccccc23)NC(=O)c2ccccc2)c1 (stereo not given)	10	5	5	-9	19845*	-7
COc1ccc(SCCCn2c(=O)c3c(ncn3C)n(C)c2=O)cc1	-1	0	0	-2	5393	2
COc1ccc(Cl)c(-c2cc(C(=O)Nc3ccccc3)[nH]n2)c1	5	/	0	/	3502	-4
Cc1ccc2cc(C(c3nnnn3C3CCCC3)N3CCN(c4ccccc4)CC3)c(=O)[nH]c2c1 (stereo not given)	6	0	1	-7	9107	-1
O=C(Nc1cccnc1)c1c(F)cccc1F	-3	4	?	3	16636*	-4
O=C(Nc1ccc(F)cc1F)c1ccc(-n2cncn2)nc1	0	5	?	-2	21818*	-4
SMILES	BoNT-F LC inh	BJeLR viability	BoNT-A LC inh2	SARS 3CLpro inh	Bead autofluor	Anthrax LF prot
COc1ccc(-c2nc(C3CCCCC3)no2)cc1OC	2	9	1	2	22056*	1
CC1CCN(C(=O)c2cc(S(=O)(=O)N3CCCCC3)c[nH]2)CC1	-3	-7	0	-3	5182	-9
CCCCNC(=S)N(C)/N=C/c1c(C)[nH]c2ccccc12	-29	-6	32*	3	5277	5
CCCCCC(=O)Nc1c(-c2cccs2)c(=O)c2ccccc2n1C	-1	-8	-1	-1	16847*	2
COc1cccc(C2=NOC(C(=O)NCc3ccc(F)cc3)C2)c1 (stereo not given)	-7	-2	-1	2	9856	-2
COc1cc([C@@H]2C[C@H]3CN(c4ccccc4)C(=O)[C@]34CCCN24)cc(OC)c1OC	5	2	-2	-1	9522	-2
COC(=O)c1ccc(CSc2nc3scc(-c4cccs4)c3c(=O)[nH]2)o1	4	-16	?	-5	20323*	1
CCC(=NCc1cccnc1)c1c(O)n(Cc2ccccc2)c(=O)[nH]c1=O	2	/	3	-7	19069*	-1
COc1ccccc1Oc1cc(F)nc(N)n1	13	0	?	6	17544*	-10
CC(CC(=O)NCc1ccccc1)C1CCCO1 (stereo not given)	9	-8	8	-2	19114*	-17
CC1=CC(C)(C)N2C(=O)C3(SCC(=O)N3c3ccc(O)cc3)c3cc(C)cc1c32 (stereo not given)	3	-17	3	3	20630*	-4
Cc1ccc2[nH]c3c(c2c1)CN(C(=O)CN1CCN(C(=O)c2ccco2)CC1)CC3	/	7	/	9	/	/
CC(=O)Nc1cccc(OCC(=O)NS(=O)(=O)c2ccc(C)cc2)c1	-3	0	-2	0	23647*	-10
CCCc1cc(=O)n2c(nc3ccccc32)[nH]1	-28	-5	-1	-1	3839	-8
CCn1c(SC(=O)NC2CCCCC2)nnc1-c1cccs1	-1	-10	-1	0	16821*	-3
COc1ccc(CN2C(=NC(=O)C3CCCO3)SC3CS(=O)(=O)CC32)cc1OC (stereo not given)	-2	9	1	1	5555	3
c1ccc(-c2noc(CN3CCN(c4ccccc4)CC3)n2)cc1	0	7	0	-2	5649	1
Nc1cc(Cl)ccc1Nc1ccncc1	-15	-4	-2	3	4125	3
CN1C[C@@H]2[C@@H]3C(=O)N(C)C(=O)[C@@H]3[C@](Cc3ccccc3)(C1=O)N2C(=O)c1ccc(Cl)cc1	2	/	0	/	4238	-6
COC(=O)c1ccccc1NC(=O)NCC1CCCO1 (stereo not given)	-1	0	0	1	22874*	-2
S=C(NCc1cccs1)Nc1cc(Cl)cc(Cl)c1	-4	-8	-1	7	6322	-3
COc1cc(S(=O)(=O)N2CCCN(C)CC2)ccc1NC(C)=O	7	-1	1	-2	5223	-1
CC(C)C(NC(=O)c1cccs1)C(=O)NC1=NCCS1 (stereo not given)	3	10	?	-4	21605*	-1
CCN(Cc1ccccc1)C(=O)CCCOc1ccccc1	-3	14	-1	2	11157	-1
CCN(CCn1cccn1)C(=O)CC1C(=O)NCCN1CCc1ccccc1 (stereo not given)	-2	-2	0	0	5906	-3
